Laboratory results published in the supplement of paper PMC10646978.
± gives the standard deviation.

Columns and labels:
Settings in all cases: modulator concentration 10 µM
[1] = tested on: RAW-Dual (murine macrophage reporter line); experiment: NF-kB reporter (SEAP) activity fold change vs agonist alone; higher = enhanced NF-kB activity
Procedure, shortened: (§1)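 RAW-Dual murine macrophage reporter cells were plated at 50 000 per well in 384-well plates, pin-transferred compound to 10 μM final, and pre-incubated for 1 hour at 37 °C before a PRR agonist was added and the cells incubated overnight. NF-κB activity was read from supernatant SEAP with QUANTI-Blue at 620 nm absorbance, and IRF activity from Lucia luciferase with QUANTI-Luc by luminescence. Each signal was expressed as fold change by dividing by the mean agonist-only control on the same plate. Two replicate plates were averaged, with errors obtained by propagation.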

[2] = tested on: RAW-Dual (murine macrophage reporter line); experiment: IRF reporter (Lucia luciferase) activity fold change vs agonist alone; higher = enhanced IRF activity
Procedure, shortened: as §1

[3] = tested on: RAW-Dual (murine macrophage reporter line); experiment: viability score (confluency relative to resting cells, overnight) (fraction); higher = more viable, active = viable (0.7 or more)
Procedure, shortened: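 RAW-Dual macrophages in 384-well plates were incubated overnight with compound, final concentration 10 μM. Confluency images from IncuCyte were processed in IncuCyte software into two masks covering all imaged wells. The viability score is each well's confluency relative to resting cells, and a compound met the cutoff when both masks exceeded 70% of resting cells.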

[4] = agonist: CpG ODN 1826 0.5 ug/mL

Compound | NF-kB reporter [1, 4] | NF-kB reporter ([1]; agonist: LPS 0.1 ug/mL) | NF-kB reporter ([1]; agonist: MPLA […]) | IRF reporter ([2]; agonist: 3'3'-cGAMP 10 ug/mL) | IRF reporter ([2]; agonist: LPS 0.1 ug/mL) | IRF reporter ([2]; agonist: MPLA […]) | viability score [3]
CCCCN(Cc1ccccc1)C(=O)C1CCN(Cc2c(F)cccc2Cl)CC1 | 0.378 ± 0.034 | 1.09 ± 0.09 | 0.757 ± 0.056 | 1.01 ± 0.029 | 1.69 ± 0.27 | 1.36 ± 0.25 | 0.617 (inactive)
CCOC(=O)C1=C(C)N(c2ccc(OC)cc2)C(=O)C1=Cc1ccc(C(=O)O)cc1 | 0.751 ± 0.13 | 1.12 ± 0.087 | 0.984 ± 0.076 | 0.642 ± 0.022 | 1.32 ± 0.16 | 1.39 ± 0.15 | 0.997 (active)
CCOC(=O)C1=C(C)NC(C)=C(C(=O)OC)C1c1cccc([N+](=O)[O-])c1 (configuration not stated) | 0.706 ± 0.055 | 0.763 ± 0.088 | 0.859 ± 0.076 | 1.02 ± 0.049 | 1.44 ± 0.098 | 1.37 ± 0.11 | 0.985 (active)
COc1cc(=O)n(C)cc1C(=O)Nc1cccnc1 | 1.06 ± 0.065 | 0.817 ± 0.13 | 1.06 ± 0.065 | 0.943 ± 0.064 | 0.899 ± 0.17 | 0.915 ± 0.25 | 0.967 (active)
O=c1ccn([C@@H]2O[C@H](CO)[C@@H](O)[C@H]2O)c(=O)[nH]1 | 1.05 ± 0.087 | 0.912 ± 0.045 | 1.05 ± 0.059 | 1.09 ± 0.066 | 0.985 ± 0.032 | 0.919 ± 0.1 | 0.998 (active)
COC(=O)C1=C(C)NC(C)=C(C(=O)OCCN2CCN(C(c3ccccc3)c3ccccc3)CC2)C1c1cccc([N+](=O)[O-])c1.Cl.Cl (configuration not stated) | 0.241 ± 0.082 | 0.588 ± 0.22 | 0.799 ± 0.051 | 0.132 ± 0.008 | 0.888 ± 0.27 | 1.32 ± 0.18 | 0.975 (active)
